Experimental data taken from PubChem BioAssay AID1347145 (National Center for Advancing Translational Sciences (NCATS), 2019).
Results filed as inconclusive are left out. A call without a number means that no potency is given here. The source made the active and inactive calls. Calls follow the shape of the dose curve; as a rule, active = well fitted inhibition curve with a large enough effect; inconclusive = small, poorly fitted or top-dose-only effect; inactive = no such curve, though single readings can be large or run the other way.

Target: N-terminal Xaa-Pro-Lys N-methyltransferase 1 (Homo sapiens) (UniProt Q9BV86)
Test: qHTS Assay for Inhibitors of N-terminal methyltransferase 1 (NTMT1): MTaseGlo Assay Confirmatory Screen, Round 1
How it was run: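 Luminescence from MTase-Glo conversion of SAH to ATP measured activity after a 30 min RT reaction with 1 µM SPKRIA substrate, 100 µM SAM and 125 nM enzyme. Normalization used no-enzyme and DMSO controls, followed by Hill fitting.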
Potency is read from the fitted curve at half-maximal effect.

N-terminal Xaa-Pro-Lys N-methyltransferase 1 (Homo sapiens), sequence (Q9BV86 whole entry, looked up): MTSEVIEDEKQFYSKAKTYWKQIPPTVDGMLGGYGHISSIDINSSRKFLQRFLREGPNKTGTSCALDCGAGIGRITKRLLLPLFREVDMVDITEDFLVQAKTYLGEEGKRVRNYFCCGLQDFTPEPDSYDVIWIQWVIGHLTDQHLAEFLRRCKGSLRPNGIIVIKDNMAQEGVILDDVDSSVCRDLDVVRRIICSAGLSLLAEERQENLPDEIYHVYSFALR

Compound | Potency
O=S(=O)(O)c1ccc(Nc2ncnc3c2ncn3[C@@H]2O[C@H](CO)[C@@H](O)[C@H]2O)cc1 | inactive
COc1cc2c(NC3CCN(C(C)C)CC3)nc(N3CCC(N4CCCC4)CC3)nc2cc1OCCCN1CCCCC1 | inactive
CSc1ncnc2c1ncn2C1OC(CO)C(O)C1O (configuration not stated) | 30.6 µM (active)
CCCc1cc(C)[nH]c(=O)c1CNC(=O)c1cc(-c2ccc(N3CCN(C(C)C)CC3)nc2)cc2c1cnn2C(C)C | inactive
COc1cc2nc(N3CCOCC3)nc(NC3CCN(C)CC3)c2cc1OC | inactive
Nc1ncnc2c1[nH]c(=S)n2C1OC(CO)C(O)C1O (configuration not stated) | inactive
Cc1cc2nc3c(=O)[nH]c(=O)nc-3n(C[C@H](O)[C@H](O)[C@H](O)COP(=O)(O)OP(=O)(O)OC[C@H]3O[C@@H](n4cnc5c(N)ncnc54)[C@H](O)[C@H]3O)c2cc1C | inactive
CCCC(=O)Nc1ncnc2c1ncn2[C@@H]1O[C@@H]2COP(=O)(O)O[C@H]2[C@H]1OC(=O)CCC | inactive
CSc1nc(N)c2ncn([C@@H]3O[C@H](COP(=O)(O)OP(=O)(O)O)C(O)[C@H]3O)c2n1 (some centres not stated) | inactive
Nc1nc(Cl)nc2c1ncn2[C@@H]1O[C@H](CO)C(O)[C@H]1O (some centres not stated) | inactive
Nc1nc(Cl)nc2c1ncn2[C@@H]1O[C@H](CO)[C@H](O)[C@H]1O | inactive
Nc1ncnc2c1nc(Cl)n2[C@@H]1O[C@H](CO)[C@@H](O)[C@@H]1O | inactive
COc1cc2nc(N(C)C)nc(NC3CC3)c2cc1OC | inactive
Nc1nc(Nc2ccccc2)nc2c1ncn2[C@@H]1O[C@H](CO)C(O)[C@H]1O (some centres not stated) | inactive
COc1cc2nc(N3CCN(C)CC3)nc(NC3CC3)c2cc1OC | inactive
OC[C@H]1O[C@@H](n2cnc3c(NCc4ccccc4)ncnc32)[C@H](O)[C@@H]1O | inactive
COc1cc2c(NC3CCN(C)CC3)nc(N3CCCN(C)CC3)nc2cc1OCCOCCN(C)C | inactive
COc1cc2c(NC3CCN(C)CC3)nc(N3CCCCC3)nc2cc1OCCOCCN1CCCC1 | inactive
CCCN(C)CCCOc1cc2nc(N3CCCN(C)CC3)nc(NC3CCN(C)CC3)c2cc1OC | inactive

Compound | Potency
Nc1ncnc2c1ncn2[C@@H]1O[C@H](CO)C(O)[C@H]1O (some centres not stated) | inactive
COc1cc2nc(N3CCCN(C)CC3)nc(NC(C)C)c2cc1OC | inactive
C=C1OC(CO)(n2cnc3c(N)ncnc32)C(O)C1O (configuration not stated) | inactive
Nc1ncnc2c1[nH]c(=O)n2C1OC(CO)C(O)C1O (configuration not stated) | inactive
Nc1ncnc2c1[nH]c(=O)n2C1CC(O)C(CO)O1 (configuration not stated) | inactive
COc1cc2c(NC3CCN(C)CC3)nc(N3CCCN(C)CC3)nc2cc1OCCCN1CCCC1 | inactive
COc1cc2nc(N3CCCCC3)nc(NC3CCN(C)CC3)c2cc1OC | inactive
COC1C(O)C(CO)OC1n1cnc2c(NC3CCCCC3)ncnc21 (configuration not stated) | inactive
Nc1nc(Cl)nc2c1ncn2[C@@H]1O[C@H](COP(=O)(O)OP(=O)(O)OP(=O)(O)O)C(O)[C@H]1O (some centres not stated) | inactive
COc1cc2c(NC3CCN(C)CC3)nc(N3CCCN(C)CC3)nc2cc1OCCCCCN(C)C | inactive
Nc1nc2c(ncn2[C@@H]2O[C@H](CO)[C@@H](O)[C@@H]2O)c(=O)[nH]1 | inactive
CNc1nc(N2CCCN(C)CC2)nc2cc(OC)c(OC)cc12 | inactive
Nc1ncnc2c1ncn2[C@@H]1O[C@H](COP(=O)(O)OP(=O)(O)O)[C@@H](O)[C@H]1O | inactive
COc1cc2c(NC3CCN(C(C)C)CC3)nc(N3CCCN(C)CC3)nc2cc1OCCOCCN1CCCC1 | inactive
Nc1ncnc2c1ncn2[C@H]1O[C@@H](CNS(=O)(=O)NC(=O)c2cccc(-c3noc(-c4ccccc4F)n3)c2)[C@H](O)[C@@H]1O | 1.93 µM (active)
Nc1ncnc2c1ncn2[C@@H]1O[C@H](CO)[C@@H](O)[C@@H]1O | inactive
CNC(=O)[C@H]1O[C@H](n2cnc3c(NCc4cccc(I)c4)ncnc32)[C@@H](O)[C@@H]1O | inactive
Nc1[nH]c(=O)nc2c1ncn2C1OC(CO)C(O)C1O (configuration not stated) | inactive
